Drawing on PMC7862700, “An all-to-all approach to the identification of sequence-specific readers for epigenetic DNA modifications on cytosine”, this text covers binding signal for one sequence.

Common to all, as to assay: DAPPL (digital affinity profiling via proximity ligation, sequencing); 10 mM Tris-HCl pH 7.5, 50 mM NaCl, 1 mM DTT, 4% glycerol, room temperature, 30 min; GST-TFs on glutathione beads, 16-mer random dsDNA library, 0.1% formaldehyde crosslink after washing; high values mean tight binding
In assay [1] the target is T1, FLI1 (Homo sapiens, UniProt Q01543 1-452).
T1 sequence: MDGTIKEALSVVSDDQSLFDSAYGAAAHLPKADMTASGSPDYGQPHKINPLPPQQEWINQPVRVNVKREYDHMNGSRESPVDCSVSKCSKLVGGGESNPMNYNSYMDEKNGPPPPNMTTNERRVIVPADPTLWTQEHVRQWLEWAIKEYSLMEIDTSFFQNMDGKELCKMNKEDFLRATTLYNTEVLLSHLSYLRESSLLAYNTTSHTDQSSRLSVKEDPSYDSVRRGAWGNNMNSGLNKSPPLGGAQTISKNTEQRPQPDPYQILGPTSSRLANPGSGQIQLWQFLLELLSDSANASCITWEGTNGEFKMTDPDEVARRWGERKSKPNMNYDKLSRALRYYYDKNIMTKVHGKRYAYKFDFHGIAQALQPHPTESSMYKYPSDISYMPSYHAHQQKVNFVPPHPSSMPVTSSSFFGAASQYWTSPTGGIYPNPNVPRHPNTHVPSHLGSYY
To be noted: protein: recombinant; tags: N-terminal GST; dsDNA, one strand shown. The method in brief: (§1)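 Binding signal is each hexamer's read frequency for a factor divided by its frequency in the tag-only sample. The factors were GST-fused human transcription factors from yeast, captured on glutathione beads, DNA-barcoded and pooled with that sample. Pools were incubated with 200 nmole of a random double-stranded 16-mer DNA library in Tris/NaCl/DTT/glycerol buffer at room temperature for 30 min, then washed, crosslinked with 0.1% formaldehyde, proximity-ligated with BsaI/T4 ligase (1 h, 37 °C), PCR-amplified and sequenced on an Illumina NextSeq500.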

In assay [2] the target is T2, ELK1 (Homo sapiens, UniProt P19419 1-428).
T2 sequence: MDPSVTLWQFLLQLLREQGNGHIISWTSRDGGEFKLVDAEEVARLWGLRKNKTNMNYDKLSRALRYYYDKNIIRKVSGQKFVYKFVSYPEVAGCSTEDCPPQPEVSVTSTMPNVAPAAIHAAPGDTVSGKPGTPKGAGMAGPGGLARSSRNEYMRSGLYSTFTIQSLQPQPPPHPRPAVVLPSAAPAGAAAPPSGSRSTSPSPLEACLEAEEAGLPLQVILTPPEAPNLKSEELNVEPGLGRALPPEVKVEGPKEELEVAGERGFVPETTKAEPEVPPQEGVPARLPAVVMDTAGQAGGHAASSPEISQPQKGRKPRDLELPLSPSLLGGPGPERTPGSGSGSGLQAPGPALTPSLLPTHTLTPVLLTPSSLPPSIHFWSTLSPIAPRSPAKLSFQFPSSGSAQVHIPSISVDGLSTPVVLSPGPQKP
To be noted: protein: recombinant; tags: N-terminal GST; dsDNA, one strand shown. In short, it runs like this:
as §1

The target in assay [3] is T3, GABPA (Homo sapiens, UniProt Q06546 1-454).
T3 sequence: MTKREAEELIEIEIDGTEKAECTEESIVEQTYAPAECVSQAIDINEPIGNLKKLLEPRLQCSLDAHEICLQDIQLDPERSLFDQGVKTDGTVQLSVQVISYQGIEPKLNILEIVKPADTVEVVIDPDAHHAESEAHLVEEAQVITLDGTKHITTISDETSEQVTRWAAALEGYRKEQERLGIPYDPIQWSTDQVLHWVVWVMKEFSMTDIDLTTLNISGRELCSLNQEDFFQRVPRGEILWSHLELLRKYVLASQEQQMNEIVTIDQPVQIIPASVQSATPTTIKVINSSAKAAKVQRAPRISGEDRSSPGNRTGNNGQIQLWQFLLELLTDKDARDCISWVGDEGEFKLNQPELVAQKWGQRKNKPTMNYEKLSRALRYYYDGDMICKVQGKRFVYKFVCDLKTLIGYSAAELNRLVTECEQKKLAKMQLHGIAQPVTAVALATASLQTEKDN
To be noted: protein: recombinant; tags: N-terminal GST; dsDNA, one strand shown. The method in brief:
as §1

The target in assay [4] is T4, ERG (Homo sapiens, UniProt P11308 1-479).
T4 sequence: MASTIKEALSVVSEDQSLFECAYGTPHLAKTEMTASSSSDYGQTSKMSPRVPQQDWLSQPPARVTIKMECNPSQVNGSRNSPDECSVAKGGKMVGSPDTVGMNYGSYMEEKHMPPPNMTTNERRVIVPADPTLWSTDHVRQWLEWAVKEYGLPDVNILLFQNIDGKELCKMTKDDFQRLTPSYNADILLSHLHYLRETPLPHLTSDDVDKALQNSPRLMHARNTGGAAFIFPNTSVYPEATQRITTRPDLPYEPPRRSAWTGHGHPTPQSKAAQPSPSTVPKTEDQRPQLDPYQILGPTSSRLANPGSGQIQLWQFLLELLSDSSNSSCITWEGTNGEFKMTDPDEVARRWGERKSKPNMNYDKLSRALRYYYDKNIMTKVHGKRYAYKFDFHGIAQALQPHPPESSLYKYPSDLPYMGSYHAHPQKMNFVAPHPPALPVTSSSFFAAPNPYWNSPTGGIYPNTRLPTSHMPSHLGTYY
To be noted: protein: recombinant; tags: N-terminal GST; dsDNA, one strand shown. The method in brief:
as §1

Assay [5] deals with ELF1 (Homo sapiens, UniProt P32519 1-619). To be noted: protein: recombinant; tags: N-terminal GST; dsDNA, one strand shown. In short, it runs like this: as §1
Assay [6] addresses T5, EHF (Homo sapiens, UniProt Q9NZC4 1-300).
T5 sequence: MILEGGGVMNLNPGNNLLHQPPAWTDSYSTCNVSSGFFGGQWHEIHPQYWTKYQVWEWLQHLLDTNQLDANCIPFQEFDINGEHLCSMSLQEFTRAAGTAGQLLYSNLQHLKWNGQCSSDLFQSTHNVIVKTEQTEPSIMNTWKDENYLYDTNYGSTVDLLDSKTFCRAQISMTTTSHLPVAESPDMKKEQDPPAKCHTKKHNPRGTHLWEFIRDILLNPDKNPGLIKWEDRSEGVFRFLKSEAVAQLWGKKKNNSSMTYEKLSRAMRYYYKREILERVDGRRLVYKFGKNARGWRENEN
To be noted: protein: recombinant; tags: N-terminal GST; dsDNA, one strand shown. The method in brief:
as §1

The target in assay [7] is SPI1 (Homo sapiens, UniProt P17947 1-270). To be noted: protein: recombinant; tags: N-terminal GST; dsDNA, one strand shown. The method in brief:
as §1

Assay [8] has as its target SPIB (Homo sapiens, UniProt Q01892 1-262). To be noted: protein: recombinant; tags: N-terminal GST; dsDNA, one strand shown. In short, it runs like this:
as §1

The target of assay [9] is T6, ELK3 (Homo sapiens, UniProt P41970 1-407).
T6 sequence: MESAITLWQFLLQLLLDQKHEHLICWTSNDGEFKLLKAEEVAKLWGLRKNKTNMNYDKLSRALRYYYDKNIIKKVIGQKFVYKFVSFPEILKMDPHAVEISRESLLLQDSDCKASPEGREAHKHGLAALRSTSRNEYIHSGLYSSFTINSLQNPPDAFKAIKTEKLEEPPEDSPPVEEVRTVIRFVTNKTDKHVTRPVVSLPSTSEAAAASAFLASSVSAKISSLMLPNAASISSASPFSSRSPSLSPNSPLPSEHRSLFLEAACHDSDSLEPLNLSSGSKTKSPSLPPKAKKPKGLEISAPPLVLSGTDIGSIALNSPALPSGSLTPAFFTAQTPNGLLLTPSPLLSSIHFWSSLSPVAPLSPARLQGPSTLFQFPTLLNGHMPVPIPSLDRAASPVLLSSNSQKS
To be noted: protein: recombinant; tags: N-terminal GST; dsDNA, one strand shown. The method in brief: as §1

In assay [10] the target is T7, FEV (Homo sapiens, UniProt Q99581 1-238).
T7 sequence: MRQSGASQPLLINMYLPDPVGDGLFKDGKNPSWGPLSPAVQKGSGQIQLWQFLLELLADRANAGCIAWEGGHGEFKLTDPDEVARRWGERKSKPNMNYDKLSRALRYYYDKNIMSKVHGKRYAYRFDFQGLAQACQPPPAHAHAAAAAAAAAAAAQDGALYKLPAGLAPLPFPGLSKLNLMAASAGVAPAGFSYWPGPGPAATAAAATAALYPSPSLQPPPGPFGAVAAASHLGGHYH
To be noted: protein: recombinant; tags: N-terminal GST; dsDNA, one strand shown. The method in brief:
as §1

The target of assay [11] is ETV5 (Homo sapiens, UniProt P41161 1-510). To be noted: protein: recombinant; tags: N-terminal GST; dsDNA, one strand shown. In short, it runs like this: as §1
Assay [12] addresses HSF1 (Homo sapiens, UniProt Q00613 1-529). To be noted: protein: recombinant; tags: N-terminal GST; chain copies: 3; dsDNA, one strand shown. The method in brief:
as §1

Assay [13] concerns the target T8, SPIC (Homo sapiens, UniProt Q8N5J4 1-248).
T8 sequence: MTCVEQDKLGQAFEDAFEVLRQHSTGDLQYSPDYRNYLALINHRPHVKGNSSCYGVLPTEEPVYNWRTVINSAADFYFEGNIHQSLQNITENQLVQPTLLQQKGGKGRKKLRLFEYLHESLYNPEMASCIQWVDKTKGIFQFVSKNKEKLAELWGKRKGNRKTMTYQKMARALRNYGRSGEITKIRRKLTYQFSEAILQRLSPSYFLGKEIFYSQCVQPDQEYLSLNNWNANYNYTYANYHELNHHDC
To be noted: protein: recombinant; tags: N-terminal GST; dsDNA, one strand shown. The method in brief:
as §1

Assay [14] concerns the target ELF4 (Homo sapiens, UniProt Q99607 1-663). To be noted: protein: recombinant; tags: N-terminal GST; dsDNA, one strand shown. In short, it runs like this: as §1
For assay [15], the target named is T9, ELK4 (Homo sapiens, UniProt P28324-2 1-405).
T9 sequence: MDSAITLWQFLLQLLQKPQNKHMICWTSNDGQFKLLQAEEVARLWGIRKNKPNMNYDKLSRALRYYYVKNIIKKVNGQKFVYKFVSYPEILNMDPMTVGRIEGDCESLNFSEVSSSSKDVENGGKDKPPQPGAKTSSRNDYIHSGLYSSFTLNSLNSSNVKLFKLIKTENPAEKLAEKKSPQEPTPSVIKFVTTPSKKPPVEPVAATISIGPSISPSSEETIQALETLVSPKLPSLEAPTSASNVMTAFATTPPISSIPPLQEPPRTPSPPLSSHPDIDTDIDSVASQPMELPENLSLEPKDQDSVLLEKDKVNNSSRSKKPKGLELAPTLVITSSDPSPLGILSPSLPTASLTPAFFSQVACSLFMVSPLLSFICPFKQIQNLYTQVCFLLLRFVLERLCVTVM
To be noted: protein: recombinant; tags: N-terminal GST; dsDNA, one strand shown. The method in brief:
as §1

Assay [16] deals with T10, ETV2 (Homo sapiens, UniProt O00321 1-342).
T10 sequence: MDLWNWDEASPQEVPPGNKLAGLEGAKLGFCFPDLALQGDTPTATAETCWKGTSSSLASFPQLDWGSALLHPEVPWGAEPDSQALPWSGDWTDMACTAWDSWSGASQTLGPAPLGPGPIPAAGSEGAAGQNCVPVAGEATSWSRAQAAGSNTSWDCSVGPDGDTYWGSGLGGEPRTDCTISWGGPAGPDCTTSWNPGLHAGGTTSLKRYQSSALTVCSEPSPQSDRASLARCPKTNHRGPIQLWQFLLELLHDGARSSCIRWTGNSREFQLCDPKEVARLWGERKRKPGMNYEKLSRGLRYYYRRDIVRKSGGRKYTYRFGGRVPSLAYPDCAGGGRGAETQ
To be noted: protein: recombinant; tags: N-terminal GST; dsDNA, one strand shown. In short, it runs like this:
as §1

Assay [17] deals with T11, ELF3 (Homo sapiens, UniProt P78545 1-371).
T11 sequence: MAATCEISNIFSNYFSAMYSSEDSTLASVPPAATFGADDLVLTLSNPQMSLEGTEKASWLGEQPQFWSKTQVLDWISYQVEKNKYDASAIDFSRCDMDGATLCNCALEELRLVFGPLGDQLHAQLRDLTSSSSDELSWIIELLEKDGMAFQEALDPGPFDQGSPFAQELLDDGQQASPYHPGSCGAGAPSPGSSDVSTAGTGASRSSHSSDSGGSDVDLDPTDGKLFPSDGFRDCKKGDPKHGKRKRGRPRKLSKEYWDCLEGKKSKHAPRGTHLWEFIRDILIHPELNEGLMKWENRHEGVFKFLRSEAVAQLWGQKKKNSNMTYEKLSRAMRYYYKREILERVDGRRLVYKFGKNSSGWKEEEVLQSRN
To be noted: protein: recombinant; tags: N-terminal GST; dsDNA, one strand shown. The method in brief: as §1

Assay [18] deals with CRX (Homo sapiens, UniProt O43186 1-299). To be noted: protein: recombinant; tags: N-terminal GST; dsDNA, one strand shown. In short, it runs like this:
as §1

In assay [19] the target is ETV1 (Homo sapiens, UniProt P50549 1-477). To be noted: protein: recombinant; tags: N-terminal GST; dsDNA, one strand shown. The method in brief:
as §1

Sequence of SPIB (Q01892 whole entry): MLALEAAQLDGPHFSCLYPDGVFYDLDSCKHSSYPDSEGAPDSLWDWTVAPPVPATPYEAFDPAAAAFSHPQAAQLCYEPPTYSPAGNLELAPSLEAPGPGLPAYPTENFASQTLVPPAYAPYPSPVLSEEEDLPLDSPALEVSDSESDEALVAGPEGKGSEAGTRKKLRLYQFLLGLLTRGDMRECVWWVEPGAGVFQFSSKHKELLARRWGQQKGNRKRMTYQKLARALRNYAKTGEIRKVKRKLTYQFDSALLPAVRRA
Sequence of ETV1 (P50549 whole entry): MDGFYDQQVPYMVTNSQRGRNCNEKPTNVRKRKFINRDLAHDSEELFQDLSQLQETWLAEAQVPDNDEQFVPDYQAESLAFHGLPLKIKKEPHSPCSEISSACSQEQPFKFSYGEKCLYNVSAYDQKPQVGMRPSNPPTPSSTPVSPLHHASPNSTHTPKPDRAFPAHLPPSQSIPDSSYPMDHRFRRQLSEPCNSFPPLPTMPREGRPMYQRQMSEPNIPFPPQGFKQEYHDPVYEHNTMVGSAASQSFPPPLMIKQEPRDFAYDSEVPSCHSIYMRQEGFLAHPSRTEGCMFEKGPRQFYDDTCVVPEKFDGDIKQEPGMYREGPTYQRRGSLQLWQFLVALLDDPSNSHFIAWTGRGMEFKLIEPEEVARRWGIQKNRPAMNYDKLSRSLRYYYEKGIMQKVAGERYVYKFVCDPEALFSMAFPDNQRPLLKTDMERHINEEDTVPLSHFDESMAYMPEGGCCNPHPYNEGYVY
Sequence of CRX (O43186 whole entry): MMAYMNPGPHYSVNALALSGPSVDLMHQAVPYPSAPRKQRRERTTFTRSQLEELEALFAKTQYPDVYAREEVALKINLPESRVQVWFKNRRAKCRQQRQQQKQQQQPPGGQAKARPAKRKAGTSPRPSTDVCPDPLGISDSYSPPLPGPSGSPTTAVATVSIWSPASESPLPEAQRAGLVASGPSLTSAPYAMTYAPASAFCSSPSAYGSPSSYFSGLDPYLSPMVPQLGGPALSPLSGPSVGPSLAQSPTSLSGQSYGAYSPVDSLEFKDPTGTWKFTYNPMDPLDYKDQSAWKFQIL
Sequence of ELF4 (Q99607 whole entry): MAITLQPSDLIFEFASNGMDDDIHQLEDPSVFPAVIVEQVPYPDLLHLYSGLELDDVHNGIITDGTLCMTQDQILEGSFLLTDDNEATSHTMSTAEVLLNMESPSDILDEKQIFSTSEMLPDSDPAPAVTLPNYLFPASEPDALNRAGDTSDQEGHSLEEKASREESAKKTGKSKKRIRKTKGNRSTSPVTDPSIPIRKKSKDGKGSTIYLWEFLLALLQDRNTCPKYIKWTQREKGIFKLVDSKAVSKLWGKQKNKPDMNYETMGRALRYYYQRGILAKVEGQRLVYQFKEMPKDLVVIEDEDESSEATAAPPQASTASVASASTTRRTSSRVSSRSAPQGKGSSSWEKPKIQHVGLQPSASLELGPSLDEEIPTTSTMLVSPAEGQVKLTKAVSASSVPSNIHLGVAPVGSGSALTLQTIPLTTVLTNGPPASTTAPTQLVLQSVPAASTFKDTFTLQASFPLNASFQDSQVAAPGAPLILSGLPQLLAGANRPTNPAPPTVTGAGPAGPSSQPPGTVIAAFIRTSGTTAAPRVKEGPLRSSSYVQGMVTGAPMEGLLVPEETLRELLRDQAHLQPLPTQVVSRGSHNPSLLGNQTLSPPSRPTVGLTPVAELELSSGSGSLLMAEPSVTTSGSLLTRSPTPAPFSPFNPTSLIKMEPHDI
Sequence of ELF1 (P32519 whole entry): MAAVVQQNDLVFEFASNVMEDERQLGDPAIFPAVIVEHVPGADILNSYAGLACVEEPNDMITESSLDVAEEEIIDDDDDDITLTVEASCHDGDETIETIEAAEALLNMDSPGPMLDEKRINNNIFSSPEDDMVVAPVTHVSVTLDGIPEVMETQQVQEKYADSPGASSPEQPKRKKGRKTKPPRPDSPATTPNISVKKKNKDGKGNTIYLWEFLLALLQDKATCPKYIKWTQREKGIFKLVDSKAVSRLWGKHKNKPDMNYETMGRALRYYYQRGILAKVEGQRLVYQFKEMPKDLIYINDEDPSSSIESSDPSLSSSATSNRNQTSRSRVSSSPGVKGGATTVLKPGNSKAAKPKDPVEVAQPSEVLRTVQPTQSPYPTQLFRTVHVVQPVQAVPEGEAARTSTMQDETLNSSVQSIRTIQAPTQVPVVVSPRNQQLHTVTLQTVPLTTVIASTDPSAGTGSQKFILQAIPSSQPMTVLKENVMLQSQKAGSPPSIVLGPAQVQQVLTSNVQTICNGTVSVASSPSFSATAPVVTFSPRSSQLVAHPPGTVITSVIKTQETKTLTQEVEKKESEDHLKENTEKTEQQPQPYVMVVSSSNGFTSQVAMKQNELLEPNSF
Sequence of ETV5 (P41161 whole entry): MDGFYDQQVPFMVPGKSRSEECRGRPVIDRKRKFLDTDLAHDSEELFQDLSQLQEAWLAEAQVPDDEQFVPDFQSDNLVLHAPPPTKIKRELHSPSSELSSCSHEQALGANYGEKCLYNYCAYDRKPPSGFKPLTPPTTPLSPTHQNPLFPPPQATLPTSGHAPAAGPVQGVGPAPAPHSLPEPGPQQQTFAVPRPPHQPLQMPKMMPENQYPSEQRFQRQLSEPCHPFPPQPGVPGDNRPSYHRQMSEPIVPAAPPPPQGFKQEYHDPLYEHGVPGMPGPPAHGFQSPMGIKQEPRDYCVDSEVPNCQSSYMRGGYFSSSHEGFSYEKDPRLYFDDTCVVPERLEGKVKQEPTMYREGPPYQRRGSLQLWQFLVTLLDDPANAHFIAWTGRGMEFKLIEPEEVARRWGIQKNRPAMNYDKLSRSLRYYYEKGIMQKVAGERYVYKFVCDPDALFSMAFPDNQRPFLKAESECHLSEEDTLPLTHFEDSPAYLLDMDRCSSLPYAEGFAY
Sequence of HSF1 (Q00613 whole entry): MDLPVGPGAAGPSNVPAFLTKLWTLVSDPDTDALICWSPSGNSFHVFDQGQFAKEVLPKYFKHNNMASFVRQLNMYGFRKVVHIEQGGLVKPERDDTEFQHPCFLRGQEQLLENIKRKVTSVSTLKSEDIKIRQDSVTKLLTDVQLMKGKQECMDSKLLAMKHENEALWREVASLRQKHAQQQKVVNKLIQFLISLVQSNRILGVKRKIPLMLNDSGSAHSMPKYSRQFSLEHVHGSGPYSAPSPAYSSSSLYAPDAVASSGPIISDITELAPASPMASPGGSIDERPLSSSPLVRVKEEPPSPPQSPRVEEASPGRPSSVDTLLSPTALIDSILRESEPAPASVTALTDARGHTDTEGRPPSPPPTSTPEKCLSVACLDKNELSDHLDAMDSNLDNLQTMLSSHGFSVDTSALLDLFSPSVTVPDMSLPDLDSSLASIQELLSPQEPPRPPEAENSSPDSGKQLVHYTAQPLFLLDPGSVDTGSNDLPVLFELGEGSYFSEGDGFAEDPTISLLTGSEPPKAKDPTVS

TCTCAT: the binding signal in [1] was 1.3 fold enrichment (6-mer frequency, TF over GST control); in assay [2] it was 1.36 fold enrichment (6-mer frequency, TF over GST control); in assay [3], 1.34 fold enrichment (6-mer frequency, TF over GST control); in assay [4] it was 1.2 fold enrichment (6-mer frequency, TF over GST control); in assay [5], 1.36 fold enrichment (6-mer frequency, TF over GST control); in assay [6], 1.31 fold enrichment (6-mer frequency, TF over GST control). Also, the binding signal in assay [7] is 1.37 fold enrichment (6-mer frequency, TF over GST control); in [8] it was 1.33 fold enrichment (6-mer frequency, TF over GST control); in assay [9], 1.29 fold enrichment (6-mer frequency, TF over GST control); in assay [10], 1.27 fold enrichment (6-mer frequency, TF over GST control); in [11], 1.39 fold enrichment (6-mer frequency, TF over GST control); in [12] it was 1.29 fold enrichment (6-mer frequency, TF over GST control). Further, the binding signal in assay [13] was 1.46 fold enrichment (6-mer frequency, TF over GST control); in [14], 1.25 fold enrichment (6-mer frequency, TF over GST control); in assay [15], 1.37 fold enrichment (6-mer frequency, TF over GST control); in assay [16], 1.46 fold enrichment (6-mer frequency, TF over GST control); in [17], 1.32 fold enrichment (6-mer frequency, TF over GST control); in [18], 1.36 fold enrichment (6-mer frequency, TF over GST control). For the same sequence, the binding signal in [19] was 1.38 fold enrichment (6-mer frequency, TF over GST control).
